Test results reported in the supplement of paper PMC12669032.
“And” between values parts separate entries of the source, which are not always exact repeats. Identical values can stand only once. Unmarked numbers belong to inactive results.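 The calls were made as follows: active = AUC reduced over 20% with Padj below 0.05 in at least 2 of 3 replicates; inactive = otherwise.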

How the values were obtained:
Assay in all cases: growth AUC relative to DMSO control (median of replicates) (fraction); higher = more growth (less inhibition), active = hit call of the paper
Conditions in all cases: 20 µM; 24 h
Coprococcus comes = tested on: Coprococcus comes
In short: (§1)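 For each compound at 20 µM (1% DMSO), gut bacterial monocultures seeded at OD600 0.05 grew anaerobically in mGAM at 37 °C in round-bottom 96-well plates. Hourly OD600 readings over 24 h gave growth curves whose minimum OD was set to 0. Area under these curves was normalised to the plate median of solvent-only wells, or to row and column medians on the industrial chemical plate. Values are medians of three biological replicates grown on separate days.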

Escherichia coli ED1a = tested on: Escherichia coli ED1a
In short: as §1

Escherichia coli IAI1 = tested on: Escherichia coli IAI1
In short: as §1

Eubacterium rectale = tested on: Eubacterium rectale
In short: as §1

[1] = tested on: Fusobacterium nucleatum subsp. animalis
In short: as §1

Lactobacillus gasseri = tested on: Lactobacillus gasseri
In short: as §1

Lactobacillus paracasei = tested on: Lactobacillus paracasei
In short: as §1

Odoribacter splanchnicus = tested on: Odoribacter splanchnicus
In short: as §1

[2] = tested on: Parabacteroides distasonis
In short: as §1

Parabacteroides merdae = tested on: Parabacteroides merdae
In short: as §1

Roseburia intestinalis = tested on: Roseburia intestinalis
In short: as §1

Streptococcus salivarius = tested on: Streptococcus salivarius
In short: as §1

SMILES	growth AUC (Coprococcus comes)	growth AUC (Escherichia coli ED1a)	growth AUC (Escherichia coli IAI1)	growth AUC (Eubacterium rectale)	growth AUC [1]	growth AUC (Lactobacillus gasseri)	growth AUC (Lactobacillus paracasei)	growth AUC (Odoribacter splanchnicus)	growth AUC [2]	growth AUC (Parabacteroides merdae)	growth AUC (Roseburia intestinalis)	growth AUC (Streptococcus salivarius)
CCOP(=S)(OCC)Oc1cnc2ccccc2n1	0.989	0.977	0.977	0.91	0.995	0.966	1.01	1.01	0.589 (active)	0.947	0.99	0.954
N#Cc1c(O)c(Cl)c(Cl)c(C#N)c1Cl	1.02	0.989	0.987	0.938	0.868	1.02	0.986	0.912	1.03	0.994	1.06	1
Cc1ccccc1C(=O)Nc1cccc(OC(C)C)c1	1.02	0.991	1	0.953	0.955	1.06	1.01	1.03	1.04	0.974	1.01	0.988
COC(=O)/C=C(/C)OP(=O)(OC)OC	1.02 and 1.04	1.01 and 1.05	0.997 and 1.04	1.03 and 1.05	1.03 and 1.22	0.973 and 1.01	0.956 and 1.04	1.09 and 0.835	0.972 and 0.999	1 and 1.05	1.02 and 0.985	0.944 and 1
CCOP(=S)(OCC)Oc1ccc(=O)n(-c2ccccc2)n1	0.973	0.965	0.97	0.956	0.955	0.928	1.01	0.986	0.922	0.974	0.988	0.983
NCP(=O)(O)O	1.02	1.02	1.04	1.01	0.965	1.09	1.02	1.02	1.04	1.02	1.04	1.02
C1=Cc2cccc3cccc1c23	1.01	1.02	1.01	0.988	1.02	0.975	1.04	0.99	0.889	1.02	0.987	0.98
CC1COC(Cn2cncn2)(c2ccc(Oc3ccc(Cl)cc3)cc2Cl)O1 (stereo unspecified)	0.72 (active)	0.979	1	0.723 (active)	0.983	0.952	0.986	0.904	0.801	0.871	0.823	0.962
C[C@@H]1C[C@@H]([C@H](O)CC2CC(=O)NC(=O)C2)C(=O)[C@@H](C)C1	1.03	1.01	1.02	0.992	1.12	0.936	1.06	1.02	0.985	1.03	0.987	1.03
CC(=O)O.CCCCCCCCCCCCN=C(N)N	1.02	1.02	1.02	1.04	1.04	0.794	1.02	1.02	0.933	0.996	0.805	1.03
CCCCOC(=O)N(C)SN(C)C(=O)Oc1cccc2c1OC(C)(C)C2	1	1.07	1.01	1.2	0.942	0.966	1.05	1.03	1.03	1.01	0.992	1.02
OCC1C(CO)C2(Cl)C(Cl)=C(Cl)C1(Cl)C2(Cl)Cl (stereo unspecified)	0.934	0.994	0.975	1.07	1	0.827	1.01	0.59 (active)	1.09	0.892	0.953	0.82
C[N+]1(C)CCCCC1.[Cl-]	1.07	1.03	0.992	1.2	1.09	0.976	1.02	0.941	1	1.04	0.975	0.99
CNC(=O)Oc1cccc2c1OC(C)(C)O2	1.02	1	0.993	0.967	1.01	1.11	0.984	1.02	1.02	1.02	1.01	1
COc1nc(NC(C)C)nc(NC(C)C)n1	1.01	1.01	1.02	0.97	0.885	0.984	1.01	1.03	1.03	1.02	0.963	1.05
CC(C)(C)C(O)C(Oc1ccc(Cl)cc1)n1cncn1 (stereo unspecified)	0.998	1.01	1.02	0.97	1.07	1.02	1.04	1.03	1.02	0.998	1.03	1.03
CNC(=O)CSP(=O)(OC)OC	1.04	1.01	1.03	1.01	1.04	1.06	1.05	1.05	1.02	1.01	1.02	1.01
O=C(O)COc1cc(Cl)c(Cl)cc1Cl	0.994	0.965	1.04	0.93	0.989	1.19	0.995	0.98	1	0.98	0.966	1.02
COCc1c(F)c(F)c(COC(=O)C2C(C=C(C)C)C2(C)C)c(F)c1F (stereo unspecified)	0.979	1.01	1.02	0.906	1.04	0.873	0.978	1.05	1.03	1.02	1	1.06
O=c1[nH]c2c(c(=O)n1C1CCCCC1)CCC2	0.945	0.99	0.987	0.899	0.834	0.923	1.02	0.98	0.999	0.973	0.982	0.998
CCc1cc(C)cc(CC)c1-c1c(OC(=O)C(C)(C)C)n2n(c1=O)CCOCC2	0.964	0.99	0.976	1.14	1.1	0.845	1.03	1.03	0.851	1.01	0.981	1.02
C#CCN1C(=O)COc2cc(F)c(N3C(=O)C4=C(CCCC4)C3=O)cc21	1.01	0.98	0.984	1.09	0.944	0.883	0.934	0.948	0.855	0.958	0.965	0.974
CCOP(=S)(OCC)SCSc1ccc(Cl)cc1	0.975	0.986	0.964	0.909	1.07	0.884	1	1.06	0.911	0.977	0.939	1.03
CCNc1nc(NC(C)C)[nH]c(=O)n1	0.992	1.03	1.05	0.992	1.06	1.03	0.963	0.994	1.02	1	1.04	1.02

SMILES	growth AUC (Coprococcus comes)	growth AUC (Escherichia coli ED1a)	growth AUC (Escherichia coli IAI1)	growth AUC (Eubacterium rectale)	growth AUC [1]	growth AUC (Lactobacillus gasseri)	growth AUC (Lactobacillus paracasei)	growth AUC (Odoribacter splanchnicus)	growth AUC [2]	growth AUC (Parabacteroides merdae)	growth AUC (Roseburia intestinalis)	growth AUC (Streptococcus salivarius)
CCSC(=O)N(CC)C1CCCCC1	0.988	0.987	1.03	1.01	1.01	1.2	1	0.975	1.07	1.03	1.07	0.948
c1cc2ccc3cccc4ccc(c1)c2c34	0.914	0.958	0.982	1.04	0.945	0.993	0.934	1	0.751 (active)	0.976	0.977	0.927
COC(=O)COc1cc(Cl)c(Cl)cc1Cl	0.967	0.976	1.02	0.914	0.981	1.18	1.11	0.974	0.983	0.99	0.996	1.01
CCOC(=O)c1cn2nc(OP(=S)(OCC)OCC)cc2nc1C	0.952	0.981	0.97	1.13	0.938	0.908	0.911	0.692 (active)	0.662 (active)	0.909	0.981	0.981
CC(C)(C)c1ccc(CCOc2ncnc3ccccc23)cc1	0.98	0.976	0.973	0.905	0.887	0.924	0.942	0.834	0.795 (active)	0.934	0.901	0.975
CNC(=O)Oc1cc(C)c(S(C)(=O)=O)c(C)c1	0.98	0.981	0.963	0.971	1.05	0.999	1.02	1.01	1.05	1.02	0.967	0.945
CCOP(=O)(NC(C)C)Oc1ccc(S(C)(=O)=O)c(C)c1 (stereo unspecified)	1.06	1.03	1.02	1.03	1.03	0.993	1.03	1.05	1.06	1.04	1.09	0.999
CC[C@H]1CCCC(O[C@H]2CC[C@H](N(C)C)[C@@H](C)O2)[C@@H](C)C(=O)C2=C[C@@H]3[C@@H](C=C(C)[C@@H]4C[C@@H](O[C@@H]5O[C@@H](C)[C@H](OC)[C@@H](OC)[C@H]5OC)C[C@@H]34)[C@@H]2CC(=O)O1.CC[C@H]1CCCC(O[C@H]2CC[C@H](N(C)C)[C@@H](C)O2)[C@@H](C)C(=O)C2=C[C@@H]3[C@@H](C=C[C@@H]4C[C@@H](O[C@@H]5O[C@@H](C)[C@H](OC)[C@@H](OC)[C@H]5OC)C[C@@H]34)[C@@H]2CC(=O)O1 (stereo partly specified)	0.973	0.963	0.966	0.985	0.995	0.879	0.902	1.04	1.01	0.925	1.03	0.972
O=c1ccc(=O)[nH][nH]1	0.996	0.973	0.976	1.06	0.877	0.957	1.11	1.08	1.01	0.99	1.01	0.965
CCC(C)(C)C(=O)OC1=C(c2ccc(Cl)cc2Cl)C(=O)OC12CCCCC2	0.977	0.966	0.949	0.906	0.968	0.928	0.987	1.02	0.861	0.968	1.02	1.03
CCOP(=S)(OCC)Oc1ccc2c(C)c(Cl)c(=O)oc2c1	1	1.02	1.01	1.11	1.01	0.991	0.998	1.01	0.748 (active)	0.897	1.01	1
COCCN(C(=O)CCl)c1c(C)cccc1C	0.983	1	0.973	0.854	0.939	1.02	0.831	0.965	0.968	0.985	0.96	0.957
C=CCN(CC=C)C(=O)C(Cl)Cl	1	0.944	0.986	1.01	0.965	0.934	0.999	1.02	0.991	0.947	1	0.99
COCC(C)N(C(=O)CCl)c1c(C)csc1C (stereo unspecified)	1.02	0.976	0.993	1.16	0.825	0.806	1.01	0.822	0.683 (active)	1	0.988	0.868
OC(Cn1cncn1)(c1ccc(F)cc1)c1ccccc1F (stereo unspecified)	0.975	1.04	0.98	0.958	1.02	0.962	0.909	0.979	1.01	0.995	0.966	1.01
CSc1nc(N=[N+]=[N-])nc(NC(C)C)n1	0.963	1.02	1.01	1.05	0.812	1.15	0.938	1.02	1.02	1	1.1	1.07
CCCN(CCC)N=O	1.02	1.03	1	0.979	0.989	0.956	0.984	1.06	1.11	1.03	0.988	0.967
C[C@@H](Oc1ccc(Cl)cc1Cl)C(=O)O	0.967	1.02	1.02	1.17	1.07	0.906	0.949	0.98	0.964	1.01	0.927	0.919
O=C(O)C(F)(F)C(F)(F)C(F)(F)C(F)(F)C(F)(F)C(F)(F)C(F)(F)C(F)(F)F	1.01	1.01	1.01	0.99	1	1	1.03	1.07	1.18	1.01	0.975	0.998
COP(=S)(NC(C)C)Oc1ccc(C)cc1[N+](=O)[O-] (stereo unspecified)	1.03	0.997	0.996	0.933	1.06	1.03	1.06	0.998	0.972	0.973	1.01	1.02
CSC1=N[C@@](C)(c2ccccc2)C(=O)N1Nc1ccccc1	0.988	1.01	0.993	1.08	1.2	0.853	0.968	0.924	0.872	0.953	0.997	1.01
CC(=O)O.NC(N)=NCCCCCCCCNCCCCCCCCN=C(N)N	0.64 (active)	1	0.928	0.0294 (active)	0.871	0.874	0.961	0.0478 (active)	0.132 (active)	0.0209 (active)	0.039 (active)	0.474 (active)
O=c1[nH]c(Cl)c(Cl)cc1Cl	0.998	0.952	0.983	0.991	1.04	0.928	0.984	0.942	0.921	1.01	0.993	0.998
CC1(C)OC(c2ccco2)CN1C(=O)C(Cl)Cl (stereo unspecified)	1.03	1.01	0.994	0.803	0.934	1.07	0.976	1.05	0.99	0.968	1.03	1.01
